Source: PubChem BioAssay (Tox21)
Inconclusive results are not listed. Activity calls are given as the source filed them. Unless noted, the call rests on the fitted dose curve.

Key:
[1] = qHTS assay to identify small molecule agonists of the estrogen receptor beta (ER-beta) signaling pathway - cell viability counter screen (AID 1259380; active means well fitted curve in the direction sought with a large enough effect in the repeat runs; an effect the other way counts as inactive or inconclusive; further: nearly all actives have a fitted effect of over 30% in size; further: potency means the concentration at half of the fitted maximal effect)
Procedure, shortened: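 ER-beta-UAS-bla HEK293T cells in medium with 2% charcoal-stripped FBS were preincubated 6 hr at 37C, dosed with compound in DMSO for 16 hr, then after the bla read, CellTiter-Glo was added for 30 min at room temperature; luminescence recorded.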

[2] = molecular target: Androgen receptor (Homo sapiens) (UniProt P10275); assay: qHTS assay to identify small molecule agonists of the androgen receptor (AR) signaling pathway in the presence of an antagonist (AID 1259381); further: nearly all actives have a fitted effect of over 15% in size
Sequence of Androgen receptor (Homo sapiens) (P10275 whole entry, looked up): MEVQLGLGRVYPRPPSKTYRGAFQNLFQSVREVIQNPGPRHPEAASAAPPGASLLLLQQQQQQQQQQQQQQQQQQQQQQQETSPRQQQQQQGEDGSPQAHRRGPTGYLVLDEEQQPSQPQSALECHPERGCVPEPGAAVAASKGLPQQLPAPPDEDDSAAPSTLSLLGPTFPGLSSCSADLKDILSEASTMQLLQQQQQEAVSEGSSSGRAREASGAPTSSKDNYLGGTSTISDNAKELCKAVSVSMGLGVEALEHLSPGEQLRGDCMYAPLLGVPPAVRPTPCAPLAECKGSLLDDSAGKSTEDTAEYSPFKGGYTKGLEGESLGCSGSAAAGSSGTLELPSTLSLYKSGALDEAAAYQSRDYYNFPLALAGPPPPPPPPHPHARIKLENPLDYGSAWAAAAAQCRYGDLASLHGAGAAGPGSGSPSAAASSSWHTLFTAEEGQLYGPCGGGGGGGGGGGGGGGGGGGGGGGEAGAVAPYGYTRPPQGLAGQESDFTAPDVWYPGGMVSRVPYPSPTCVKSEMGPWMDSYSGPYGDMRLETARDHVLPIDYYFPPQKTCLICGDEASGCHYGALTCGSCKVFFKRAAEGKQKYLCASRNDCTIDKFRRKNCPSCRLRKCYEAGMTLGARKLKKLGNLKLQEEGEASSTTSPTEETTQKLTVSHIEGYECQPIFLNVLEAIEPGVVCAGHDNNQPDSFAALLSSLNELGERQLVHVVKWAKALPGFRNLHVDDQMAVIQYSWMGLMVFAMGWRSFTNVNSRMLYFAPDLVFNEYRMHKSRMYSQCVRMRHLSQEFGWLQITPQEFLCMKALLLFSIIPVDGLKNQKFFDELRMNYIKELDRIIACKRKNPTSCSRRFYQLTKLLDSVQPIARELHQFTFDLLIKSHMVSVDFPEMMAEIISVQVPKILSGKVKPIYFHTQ
Procedure, shortened: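 MDA-kb2 human breast carcinoma cells carrying an MMTV-luciferase reporter (AR- and GR-responsive) were treated with compounds at 15 concentrations plus 3.0uM final nilutamide for 16hr at 37C without CO2; luminescence was read after ONE-Glo addition.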

[3] = qHTS assay to identify small molecule antagonists of the estrogen receptor beta (ER-beta) signaling pathway - cell viability counter screen (AID 1259382; active means well fitted curve in the direction sought with a large enough effect in the repeat runs; an effect the other way counts as inactive or inconclusive; further: nearly all actives have a fitted effect of over 55% in size; further: potency means the concentration at half of the fitted maximal effect;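 on activity change, negative = cytotoxicity: HEK293T cells carrying ER-beta-UAS-bla reporter stimulated with estradiol; series mostly up to about 92 µM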)
Procedure, shortened: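 ER-beta-UAS-bla HEK293T cells (2,000/well, 2% charcoal-stripped FBS) were pre-incubated 6 hr at 37C, then given compound plus 1nM final 17-beta-estradiol for 16 hr. Viability was read in the same wells by CellTiter-Glo luminescence after 30 min at room temperature.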

[4] = molecular target: Estrogen receptor (Homo sapiens) (UniProt P03372); assay: qHTS assay to identify small molecule agonists of the estrogen receptor alpha (ER-alpha) signaling pathway in the presence of an antagonist (AID 1259383); further: top concentration of the series differs between compounds; nearly all actives have a fitted effect of over 15% in size
Sequence of Estrogen receptor (Homo sapiens) (P03372 whole entry, looked up): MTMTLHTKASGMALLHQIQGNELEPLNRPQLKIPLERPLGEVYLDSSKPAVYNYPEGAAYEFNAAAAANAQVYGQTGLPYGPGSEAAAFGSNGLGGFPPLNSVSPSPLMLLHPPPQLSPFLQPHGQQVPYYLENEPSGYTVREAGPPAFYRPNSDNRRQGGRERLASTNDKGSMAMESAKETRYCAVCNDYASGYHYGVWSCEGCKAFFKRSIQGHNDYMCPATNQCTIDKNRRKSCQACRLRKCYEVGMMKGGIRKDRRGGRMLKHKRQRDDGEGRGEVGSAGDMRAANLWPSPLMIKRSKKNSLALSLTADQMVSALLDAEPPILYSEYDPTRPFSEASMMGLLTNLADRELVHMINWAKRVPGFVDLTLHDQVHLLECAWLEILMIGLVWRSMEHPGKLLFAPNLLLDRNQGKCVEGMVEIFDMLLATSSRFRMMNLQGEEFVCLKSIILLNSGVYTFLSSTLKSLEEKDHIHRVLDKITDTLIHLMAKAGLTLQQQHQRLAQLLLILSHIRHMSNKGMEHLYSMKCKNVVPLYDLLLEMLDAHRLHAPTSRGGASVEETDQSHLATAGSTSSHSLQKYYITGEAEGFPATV
Procedure, shortened: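 VM7Luc4E2 cells (endogenous full-length ER-alpha, 4×ERE-luciferase) were precultured 5 days in phenol red-free medium with 10% charcoal-stripped FBS, given 10.0nM ICI-182,780 (final), then treated with compounds at 15 concentrations for 22hr at 37C; luminescence read with ONE-Glo.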

[5] = qHTS assay to identify small molecule agonists or antagonists of the thyroid stimulating hormone receptor (TSHR) signaling pathway - wild type cell line counter screen (AID 1259384); further: potency means the concentration at half of the fitted maximal effect
Procedure, shortened: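 Counter screen in untransfected Hek293: compounds (15-point titration, triplicate) plus phosphodiesterase inhibitor Ro20-1724 added after 18 h plating; 30 min RT. Intracellular cAMP via competitive d2/cryptate immunoassay, 1 h incubation.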

[6] = molecular target: Thyrotropin receptor (Homo sapiens) (UniProt P16473); assay: qHTS assay to identify small molecule antagonists of the thyroid stimulating hormone receptor (TSHR) signaling pathway (AID 1259385); further: nearly all actives have a fitted effect of over 20% in size; further: potency means the concentration at half of the fitted maximal effect
Sequence of Thyrotropin receptor (Homo sapiens) (P16473 whole entry, looked up): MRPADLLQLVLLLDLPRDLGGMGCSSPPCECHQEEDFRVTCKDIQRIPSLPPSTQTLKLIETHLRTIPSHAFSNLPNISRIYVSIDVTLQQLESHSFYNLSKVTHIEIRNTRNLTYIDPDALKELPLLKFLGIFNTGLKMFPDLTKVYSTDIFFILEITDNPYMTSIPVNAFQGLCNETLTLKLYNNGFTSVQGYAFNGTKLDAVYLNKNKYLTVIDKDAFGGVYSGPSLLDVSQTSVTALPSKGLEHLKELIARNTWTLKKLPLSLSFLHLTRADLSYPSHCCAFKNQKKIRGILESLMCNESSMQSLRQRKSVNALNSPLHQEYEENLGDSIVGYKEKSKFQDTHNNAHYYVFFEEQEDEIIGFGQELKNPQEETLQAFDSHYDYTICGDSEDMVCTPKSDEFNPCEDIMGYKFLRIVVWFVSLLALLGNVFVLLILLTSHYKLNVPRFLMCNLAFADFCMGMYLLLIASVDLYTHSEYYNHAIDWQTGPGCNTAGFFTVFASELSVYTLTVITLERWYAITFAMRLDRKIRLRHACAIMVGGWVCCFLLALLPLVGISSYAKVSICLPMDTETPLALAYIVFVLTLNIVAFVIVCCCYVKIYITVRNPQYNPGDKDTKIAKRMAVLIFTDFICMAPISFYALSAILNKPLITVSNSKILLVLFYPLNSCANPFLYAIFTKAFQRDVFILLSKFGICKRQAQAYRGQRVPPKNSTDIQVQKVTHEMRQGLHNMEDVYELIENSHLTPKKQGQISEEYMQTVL
Procedure, shortened: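 Antagonist mode: compound-treated TSHR-expressing HEK293 cells were stimulated with 1.5 ng/mL TSH (final) in presence of Ro20-1724 for 30 min at RT. HTRF cAMP detection after 1 h; each compound tested at 15 concentrations, triplicate.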

[7] = qHTS assay to identify small molecule agonists of the estrogen receptor alpha (ER-alpha) signaling pathway in the presence of an antagonist - cell viability counter screen (AID 1259386; active means well fitted curve in the direction sought with a large enough effect in the repeat runs; an effect the other way counts as inactive or inconclusive;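 further: series mostly up to about 92 µM; cells exposed to compounds for 22 h at 37 °C before the viability read; nearly all actives have a fitted effect of over 30% in size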)
Procedure, shortened: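 VM7Luc4E2 cells (endogenous full-length ER-alpha, 4×ERE-luciferase) were held 5 days in phenol red-free medium with 10% charcoal-stripped FBS, plated, then given 10.0nM ICI-182,780 and compounds at 15 concentrations for 22hr at 37C; viability read by CellTiter-Fluor fluorescence.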

[8] = molecular target: Progesterone receptor (Homo sapiens) (UniProt P06401); assay: qHTS assay to identify small molecule agonists of the progesterone receptor (PR) signaling pathway (AID 1346784); further: nearly all actives have a fitted effect of over 30% in size
Sequence of Progesterone receptor (Homo sapiens) (P06401 whole entry, looked up): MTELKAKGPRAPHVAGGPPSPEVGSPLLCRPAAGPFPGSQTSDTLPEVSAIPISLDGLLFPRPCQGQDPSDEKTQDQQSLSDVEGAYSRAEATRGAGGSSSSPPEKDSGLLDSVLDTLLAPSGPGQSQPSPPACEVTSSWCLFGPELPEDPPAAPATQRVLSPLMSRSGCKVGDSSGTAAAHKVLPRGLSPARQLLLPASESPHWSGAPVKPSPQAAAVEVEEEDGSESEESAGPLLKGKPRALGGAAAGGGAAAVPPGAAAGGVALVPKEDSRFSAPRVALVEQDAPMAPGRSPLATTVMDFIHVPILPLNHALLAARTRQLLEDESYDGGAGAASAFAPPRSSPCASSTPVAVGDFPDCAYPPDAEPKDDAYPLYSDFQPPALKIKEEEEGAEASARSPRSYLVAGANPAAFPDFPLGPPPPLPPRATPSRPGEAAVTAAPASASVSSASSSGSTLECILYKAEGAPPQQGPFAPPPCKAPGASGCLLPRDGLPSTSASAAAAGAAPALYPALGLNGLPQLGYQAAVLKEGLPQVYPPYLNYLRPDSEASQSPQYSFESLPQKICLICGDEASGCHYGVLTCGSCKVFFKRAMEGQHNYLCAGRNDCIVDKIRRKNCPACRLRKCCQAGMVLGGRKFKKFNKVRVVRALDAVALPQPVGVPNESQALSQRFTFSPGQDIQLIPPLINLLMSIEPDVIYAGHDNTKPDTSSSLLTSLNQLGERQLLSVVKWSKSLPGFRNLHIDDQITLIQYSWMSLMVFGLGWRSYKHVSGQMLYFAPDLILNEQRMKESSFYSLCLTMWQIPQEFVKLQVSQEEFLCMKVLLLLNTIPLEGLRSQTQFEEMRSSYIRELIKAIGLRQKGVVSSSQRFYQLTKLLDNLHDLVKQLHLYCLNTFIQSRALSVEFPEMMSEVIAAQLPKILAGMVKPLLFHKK
Procedure, shortened: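 Agonist qHTS: compounds pinned onto 3,000 PR-UAS-bla HEK 293T cells per well in charcoal-stripped serum medium, 16hr at 37C, then beta-lactamase activity measured by LiveBLAzer FRET fluorescence after 2 hours at room temperature.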

[9] = qHTS assay to identify small molecule antagonists of the progesterone receptor (PR) signaling pathway - cell viability counter screen (AID 1346798; active means well fitted curve in the direction sought with a large enough effect in the repeat runs; an effect the other way counts as inactive or inconclusive; further: series mostly up to about 92 µM; nearly all actives have a fitted effect of over 50% in size)
Procedure, shortened: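 Cytotoxicity read as CellTiter-Glo luminescence (30 min, room temperature) in the same wells as the beta-lactamase readout. HEK293T PR-UAS-bla cells in charcoal-stripped 2% FBS received compound and R5020, then 16 h at 37C, 5% CO2.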

[10] = molecular target: Progesterone receptor (Homo sapiens) (UniProt P06401); assay: qHTS assay to identify small molecule antagonists of the progesterone receptor (PR) signaling pathway (AID 1346795; active means well fitted inhibition curve with a large enough effect in the signal ratio in the repeat runs, not every such curve was filed as active; the % refers to the signal ratio; further: potency means the concentration at half of the fitted maximal effect)
Procedure, shortened: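 Antagonist mode with agonist R5020 at 1 nM final and 16 hr incubation at 37C. Reporter was beta-lactamase driven by UAS in HEK293T (PR-UAS-bla), 2% charcoal-stripped serum; signal from LiveBLAzer FRET substrate, 2 hr at room temperature.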
On the % scale 0 is the no-effect control and ±100 the full control effect.

CC1=CC[C@@H](C(C)(C)O)CC1
inactive: Potency [1] | Potency [2] | Potency [3] | Potency [4] | Potency [5] | Potency [6] | Potency [7] | outcome [8] | Potency [9]

Clc1ccc2c(Cl)ccnc2c1
inactive: Potency [1] | Potency [2] | Potency [3] | Potency [4] | Potency [5] | Potency [6] | Potency [7] | outcome [8] | Potency [10] | Potency [9]

N#Cc1ccc(C/C(=N/NC(=O)Nc2ccc(OC(F)(F)F)cc2)c2cccc(C(F)(F)F)c2)cc1
active: Potency [10] 27.3 µM
inactive: Potency [1] | Potency [2] | Potency [3] | Potency [4] | Potency [5] | Potency [6] | Potency [7] | outcome [8]

CN1CCN(C)CC1
inactive: Potency [1] | Potency [2] | Potency [3] | Potency [4] | Potency [5] | Potency [6] | outcome [8] | Potency [10]

CCC(O)CO (stereo unspecified)
inactive: Potency [1] | Potency [2] | Potency [3] | Potency [4] | Potency [5] | Potency [6] | Potency [7] | outcome [8] | Potency [10] | Potency [9]

Brc1cc(Br)cc(Br)c1
inactive: Potency [1] | Potency [2] | Potency [3] | Potency [4] | Potency [5] | Potency [6] | outcome [8] | Potency [10]

Cc1ccc(S(=O)(=O)C(I)I)cc1
active: Potency [1] 21.7 µM | Potency [3] 30.6 µM | Potency [5] 9.69 µM | Potency [6] 68.6 µM
inactive: Potency [2] | Potency [4]

Cc1ccc2sc3cccc(C)c3c2c1
inactive: Potency [1] | Potency [2] | Potency [3] | Potency [4] | Potency [5] | Potency [6] | Potency [7] | outcome [8] | Potency [9]

C=CC(=O)OCC(Br)CBr (stereo unspecified)
inactive: Potency [1] | Potency [2] | Potency [3] | Potency [4] | Potency [5] | Potency [6] | Potency [7] | outcome [8] | Potency [10] | Potency [9]

COCCC(=O)OC
inactive: Potency [1] | Potency [2] | Potency [3] | Potency [4] | Potency [5] | Potency [6] | outcome [8]

C/C=C/C(=O)OCC(C)C
inactive: Potency [1] | Potency [2] | Potency [3] | Potency [4] | Potency [5] | Potency [6] | Potency [7] | outcome [8] | Potency [9]

CCCCCCCCc1ccc(Nc2ccc(CCCCCCCC)cc2)cc1
inactive: Potency [1] | Potency [2] | Potency [3] | Potency [4] | Potency [5] | Potency [6] | Potency [7] | outcome [8] | Potency [10] | Potency [9]

CC/C=C\C/C=C\C/C=C\CCCCCCCC(=O)OC
active: Potency [1] 48.6 µM
inactive: Potency [2] | Potency [3] | Potency [4] | Potency [5] | Potency [6] | Potency [7] | outcome [8] | Potency [10] | Potency [9]

Cc1cc(C)c(O)c(C(C)(C)C)c1
inactive: Potency [1] | Potency [2] | Potency [3] | Potency [4] | Potency [5] | Potency [6] | outcome [8] | Potency [10]

CCc1cccc(C)c1N(C(=O)C(=O)O)C(C)COC (stereo unspecified)
inactive: Potency [1] | Potency [2] | Potency [3] | Potency [4] | Potency [5] | Potency [6] | outcome [8] | Potency [10]

C=CC(=O)OCCOC1C2CCC1C1CC=CC12 (stereo unspecified)
inactive: activity change, negative = cytotoxicity [1] -0.168% [at 19 µM] | activation [2] 0.68% [at 19 µM] | activity change, negative = cytotoxicity [3] 2.85% [at 19 µM] | activation [4] 0.428% [at 19 µM] | cAMP activity change [5] -2.01% [at 18.9 µM, active compounds read high] | activity change, negative = inhibition [6] 6.1% [at 19 µM] | activity change, negative = cytotoxicity [7] 0.411% [at 19 µM] | activity change, negative = cytotoxicity [9] 13.6% [at 18.9 µM]

Cn1c(=O)[nH]c2ncn(C)c2c1=O
inactive: Potency [1] | Potency [2] | Potency [3] | Potency [4] | Potency [5] | Potency [6] | Potency [7] | outcome [8] | Potency [10] | Potency [9]

CCC1(C)C(=O)N(Cl)C(=O)N1Cl (stereo unspecified)
inactive: Potency [1] | Potency [2] | Potency [3] | Potency [4] | Potency [5] | Potency [6] | Potency [7] | outcome [8] | Potency [10]

N#CCCOCCC#N
inactive: Potency [1] | Potency [2] | Potency [3] | Potency [4] | Potency [5] | Potency [6] | Potency [7] | outcome [8] | Potency [9]

COc1cc2ncnc(Nc3cccc(Cl)c3)c2cc1OC
inactive: activity change, negative = cytotoxicity [1] -15.7% [at 19 µM] | activation [2] -2.82% [at 19 µM] | activity change, negative = cytotoxicity [3] 0.759% [at 19 µM] | activation [4] -1.36% [at 19 µM] | cAMP activity change [5] 2.68% [at 18.9 µM, active compounds read high] | activity change, negative = inhibition [6] 1.54% [at 19 µM] | activity change, negative = cytotoxicity [7] -5.87% [at 19 µM] | activation [8] -0.0125% [at 19 µM]

Cc1cc(F)ccc1-c1cc(N2CC[C@@H](O)[C@H]2CO)ncc1N(C)C(=O)C(C)(C)c1cc(C(F)(F)F)cc(C(F)(F)F)c1
active: Potency [1] 47.8 µM | Potency [3] 53.6 µM
inactive: Potency [2] | Potency [4] | Potency [5] | Potency [6] | Potency [7] | Potency [9]

CC1(C)[C@H](C(=O)OCc2cccc(Oc3ccccc3)c2)[C@@H]1C=C(Cl)Cl
inactive: Potency [1] | Potency [2] | Potency [3] | Potency [4] | Potency [5] | Potency [6] | Potency [7] | outcome [8] | Potency [10] | Potency [9]

O=c1cc[nH]cc1
inactive: Potency [1] | Potency [2] | Potency [3] | Potency [4] | Potency [5] | Potency [6] | outcome [8] | Potency [10]
